Experimental data reported in PubChem BioAssay (NCI).
About 83,000 compounds went through this panel and 20% of them were active in at least one assay; those are over-represented in the sample as a whole.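 Note: values are percent growth. 100 is the growth of untreated cells, values between 100 and 0 indicate rising inhibition; between -100 and 0 indicates cell death.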 Activity calls are given as the source filed them. *1 amine or outer side, *2 acyl side, *3 side chain or, on linkers, in order; H or OH if unused. Where a SMILES comes first, the peptide text is derived from it. [ ]: non-standard residue; d: D form. The star is where a group is joined. X5 = CCC(=O)CC1CC(C)CC(C(=O)[*:2])N1[*:1]; X4 = CCCCCCCCC(C)C(=O)*; Aib = CC(C)(N)C(=O)O; X6 = CC(CN(C)CCO)N*

Tested on: NCI-H226 lung
Test: NCI-60 one-dose screen, 48 h (100 = growth as untreated, 0 = no growth, -100 = all killed)
Details: 10 µM unless noted
Protocol: Growth inhibition of the NCI-H226 human Non-Small Cell Lung tumor cell line is measured as a screen for anti-cancer activity. Cells are grown in 96 well plates and exposed to the test compound for 48 hours. Compounds are tested at a single concentration, which is 10^-5 M for most compounds. The reported endpoint is percent growth (GI% or GIPRCNT), where numbers from 0 - 100% represent growth inhibition, and numbers from -100% - 0 represent cell death. For example, a value of 40 represents 60% growth inhibition. A value of 0 means no net growth occurred over the course of the experiment. A value of -40 indicates 40% of cells at the beginning of the experiment died by the end of the experiment. A value of -100 means all cells are dead at the end of the experiment.
NCI-60 Human Tumor Cell Lines Screen was performed using the standard one-dose NCI protocol, which is described in more detail at https://dtp.cancer.gov/discovery_development/nci-60/default.htm.
Compounds with GIPRCNT values below 10 were considered active. Activity score was based on GIPRCNT using the following formula: […]
Score is 0 for GIPRCNT values of 100 or above, 50 for GIPRCNT values of 0, and 100 for GIPRCNT values of -100.

**Q.** For O=C(O)c1cc2c(s1)C(=O)c1sccc1C2=O, which growth is on record?
**A.** 103% (inactive)

**Q.** How did the growth turn out when COc1cc(NC(=O)C2=C(C)NC(C)=C(C(=O)Nc3cc(OC)c(Cl)cc3OC)C2c2cccc([N+](=O)[O-])c2)c(OC)cc1Cl was run?
**A.** 45.7% (inactive)

**Q.** For C[C@@]1(CO)[C@H](O)CC[C@@]2(C)[C@H]1CC[C@H]1C[C@@H]3C[C@@]12CC[C@@]3(O)COC(=O)CN, which growth is on record?
**A.** 62% (inactive)

**Q.** For Cc1cc(=O)oc2cc(O)cc(O)c12, which growth is on record?
**A.** 97.7% (inactive)

**Q.** How did the growth turn out when Cc1cc(C)c(C#N)c(Sc2nc(C)c([N+](=O)[O-])c(C)c2C#N)n1 was run?
**A.** 111% (inactive)

**Q.** With NC(=Nc1nc(-c2ccccn2)cc2ccccc12)c1ccccn1 as the molecule, how does the growth read?
**A.** 21.4% (inactive)

**Q.** Which growth does the source give for O=C1C=CC(=O)N1C1CCCCCCCCCCC1 here?
**A.** 82.9% (inactive)

**Q.** For c1ccc(-c2cccc(-c3ccccn3)n2)nc1, which growth is on record?
**A.** 4.69% (active)

**Q.** For CCCCCCCCCCCCNCCCc1ccccc1, which growth is on record?
**A.** 96.6% (inactive)

**Q.** How did the growth turn out when CC(C)(C)c1ccc(O)c(Br)c1 was run?
**A.** 92.5% (inactive)

**Q.** With O=C(/C=C/C(Cl)(Cl)Cl)Nc1ccc(Cl)cc1 as the molecule, how does the growth read?
**A.** 106% (inactive)

**Q.** With Nc1ccc(Oc2ccccc2)c(Cl)c1 as the molecule, how does the growth read?
**A.** 94.2% (inactive)

**Q.** For N#CC(I)CS(=O)(=O)c1ccccc1 (stereo not given), which growth is on record?
**A.** 105% (inactive)

**Q.** With CC1C(c2ccccc2)OCCN1C(=S)Nc1ccc(S(=O)(=O)N2CCCCC2)cc1 (stereo not given) as the molecule, how does the growth read?
**A.** 91.6% (inactive)

**Q.** For Cc1ccc(N2C(=O)C=CC2=O)cc1, which growth is on record?
**A.** 90.9% (inactive)

**Q.** Which growth does the source give for Cc1nc(Sc2nc3ccc([N+](=O)[O-])cc3s2)sc1C here?
**A.** 2.43% (active)

**Q.** Which growth does the source give for O=C(Cc1ccccc1)C(F)(F)F here?
**A.** 105% (inactive)

**Q.** CC(C)(C)c1ccc(CCO)cc1 was tested. Which growth did it give?
**A.** 91.8% (inactive)

**Q.** How did the growth turn out when CCC[CH2][Sn]1([CH2]CCC)[O]C2C(CO)OC(n3ccc(N)nc3=O)C2[O]1 (stereo not given) was run?
**A.** -93.9% (active)

**Q.** With CCN1CCCC(Nc2cc(C)nc(/N=C(/N)Nc3ccc(Cl)c(Cl)c3)n2)C1 (stereo not given) as the molecule, how does the growth read?
**A.** 32.2% (inactive)

**Q.** With O=C(c1ccccc1)C(Br)C(Br)c1ccccc1 (stereo not given) as the molecule, how does the growth read?
**A.** 109% (inactive)

**Q.** With C/C(=N\NC(=S)N1CC2CCC(CC2)C1)c1ccccn1 as the molecule, how does the growth read?
**A.** 11.7% (inactive)

**Q.** CC1(C)OC2C(COC(c3ccccc3)(c3ccccc3)c3ccccc3)OC(c3c[nH]c4c(N)ncnc34)C2O1 (stereo not given) was tested. Which growth did it give?
**A.** 72.9% (inactive)

**Q.** COc1ccc(C(Cn2ccnc2)Sc2ccc(Cl)c(Cl)c2)cc1 (stereo not given) was tested. Which growth did it give?
**A.** 69.7% (inactive)

**Q.** For O=C1C(=O)c2cc([N+](=O)[O-])ccc2-c2ccccc21, which growth is on record?
**A.** -98.7% (active)

**Q.** For CCCCCCCCC(C)C(=O)N1CCCC1C(=O)N1C(CC(=O)CC)CC(C)CC1C(=O)NC(C)C(=O)NC(C)(C)C(=O)NC(C)(C)C(=O)NC(C(=O)NC(C)C(=O)NC(C)(C)C(=O)NC(C)(C)C(=O)NC(C)CN(C)CCO)C(C)CC (stereo not given) (X4-P[X5]A[Aib][Aib]IA[Aib][Aib]-X6; configuration not given here), which growth is on record?
**A.** -50.7% (active)

**Q.** For O=C1Nc2ccc(Br)cc2C1=O, which growth is on record?
**A.** 93.3% (inactive)

**Q.** For S=C1SCN(Cc2cccs2)CN1Cc1cccs1, which growth is on record?
**A.** 104% (inactive)

**Q.** Which growth does the source give for CC1(O)CCCCCC1 here?
**A.** 99.1% (inactive)

**Q.** With CCOC(=O)/C(=C\c1ccc2ccccc2c1)P(=O)(OCC)OCC as the molecule, how does the growth read?
**A.** 55.7% (inactive)

**Q.** Which growth does the source give for O=C(c1ccccc1)c1ccc(O)c2ncccc12 here?
**A.** 29.3% (inactive)

**Q.** CN(C)c1ccc(C(C#N)(c2ccccc2)c2ccc(N(C)C)cc2)cc1 was tested. Which growth did it give?
**A.** 72.3% (inactive)

**Q.** Which growth does the source give for COc1ccc(NC(=O)/C(=C/N2C(=O)/C(=C/c3ccc(OC)c(OC)c3)NC2=S)C(C)=O)cc1 here?
**A.** 83.1% (inactive)

**Q.** With CCOC(=O)c1cc(CC)sc1NC(=O)CC(C)=O as the molecule, how does the growth read?
**A.** 70.1% (inactive)

**Q.** Which growth does the source give for COC(=O)c1ccc(=O)c2nc3/c(=C/O)c(O)cc(=O)c3[nH]c12 here?
**A.** 34.9% (inactive)

**Q.** How did the growth turn out when CN(C)c1ccc2cc3c(cc2c1)Oc1ccccc1N3.[Cl][Zn][Cl] was run?
**A.** 91.2% (inactive)

**Q.** CCCN(CCC)C(=O)c1ccc(C)cc1 was tested. Which growth did it give?
**A.** 81.2% (inactive)

**Q.** How did the growth turn out when Clc1ccc(Cc2nc3ccccc3s2)cc1 was run?
**A.** 89.2% (inactive)

**Q.** How did the growth turn out when CC(C)c1ccc(Nc2n[nH]c(=S)s2)cc1 was run?
**A.** 105% (inactive)

**Q.** With CCCCC(C=O)(C=C=C(C)C)CC (stereo not given) as the molecule, how does the growth read?
**A.** 103% (inactive)
